# A selection follows.
# aSyn 5UTR act: Activators via SNCA 5'UTR binding, MLPCN | activity score, % (tested at 7.5 µM), hits read low | alpha-synuclein 5'UTR reporter, activators screen | hit rate 7.1% among 300,000; in the data active = activity score below about -60%
# Numbers stand for hits; . = inactive.
SMILES,aSyn 5UTR act
Cc1cc2cc(CCNC(=O)c3cccs3)c(=O)[nH]c2cc1C,-148.7
Cc1ccccc1/C=C/c1nc2ccccc2c(=O)[nH]1,-324.0
Nc1cccn2c(-c3ccc(Cl)c(Cl)c3)cnc12,-183
Cc1ccc(/C=N/Nc2nc(Cl)c(Cl)cc2Cl)s1,-141
CN(CC(=O)NCCc1ccccc1)Cc1ccco1,-81
COc1ccc(OCc2cc(C(=O)N3C[C@@H](C)O[C@@H](C)C3)no2)c(Cl)c1,-67
C/C(=N/NC(=O)c1cccc(N2CCCC2=O)c1)c1ccncc1,-166
c1ccc2oc(C3=NNC(=NC4CC4)SC3)cc2c1,-135
CSc1nc(-c2ccc(Cl)cc2)nn1S(=O)(=O)c1ccc(Cl)cc1,-74
CCN(CC)c1ccc(-c2nc3cnccc3n2C)cc1,-111
CCOc1ccc2[nH]c3c(NCC(C)C)ncnc3c2c1,-99
O=C(NCCc1ccc(Cl)cc1)c1cccs1,-156
O=C(NC1CCCCC1)c1cc(-c2ccc(F)cc2)on1,-156
O=C(Nc1ccc2c(c1)OCO2)Nc1ccc2c(c1)OCO2,-129.3
O=C(Nc1ccccc1Cl)c1cccs1,-70.9
Cc1c(NC(=O)c2ccc(-c3ccccc3)cc2)cccc1C(=O)O,-85
c1csc(-c2cn3ccc4ccccc4c3n2)c1,-209
O=C(O)c1ccc(N/N=C/c2ccc(-c3ccccc3Cl)o2)cc1,-65
Cc1c(C(=O)OCC(C)C)[nH]c2c1C(=O)CC(c1ccco1)C2 (stereo unspecified),.
COc1ccc(-c2csc(=Nc3ccccc3)n2CCO)cc1,-100
COc1ccc(/C=C2\SC(=S)N(CCCC(=O)N3CCOCC3)C2=O)cc1,.
COc1ccc(CC(=O)N2CCc3ccccc32)cc1,-74
COc1ccc2nc(NC(=O)CSc3ccccc3)sc2c1,-128.2
O=C(Nc1ccccc1)c1ccc(CSc2ncccn2)cc1,-94.7
COc1cccc(COC(=O)Nc2ccccc2F)c1,-146
SMILES,aSyn 5UTR act
COc1ccccc1NC(=O)c1cnc2n(c1=O)CCS2,-133
COc1ccc2[nH]c3c(NCCCN4CCCC4=O)ncnc3c2c1,-96
Fc1ccccc1-n1cc(-c2ccccc2)[nH]c1=S,-100
Cc1ccc(Nc2nc(N)nc(CC#N)n2)cc1,-118
CCCc1ccc2oc(C(=O)N(Cc3nccn3C)C(C)C)c(C)c2c1,-72.6
COc1cc(OC)c(C2CC(=O)N3CN(c4ccc(C)cc4)CSC3=C2C#N)cc1OC (stereo unspecified),-127
C/C(CC(C)(C)C1CCCCC1)=N\NC(N)=S,-76
C[C@@H]1[C@@H](Sc2ccccc2)CC(=O)O[C@@H]1c1ccc(-c2ccccc2)cc1,-182.1
CCn1c(C)csc1=NC(=O)c1ccccc1,-112.1
O=C(N/N=C/C(Br)=C/c1ccccc1)C1CC1,-195
Cc1cc(=O)[nH]c(N/N=C/c2ccc(Br)s2)n1,-119
CC(C)c1ccc(NC(=S)NCc2cccs2)cc1,-86
c1cncc(-c2nc3cc4ccccc4cc3[nH]2)c1,-79
CC(=O)c1sc(N/N=C\c2ccc(Br)cc2)nc1C,-79
CCOc1ccc(NC(=O)c2nn(C)cc2Br)cc1,-154.0
COc1ccccc1/C=C/C=N/NC(=O)c1cnccn1,-69
COc1cc2c(cc1NC(=O)c1ccco1)CCCC2,-278
CC1CC(C)(C)NC(=S)N1CCCC(=O)Nc1ccc2c(c1)OCCO2 (stereo unspecified),-90.7
Cc1ccc(O)c(CNc2ccccn2)c1,-67
CSc1ccccc1NC(=O)Nc1ccc(Cl)cc1,-190
COc1ccc(-n2ncc3c(N4CCN(Cc5ccccc5)CC4)ncnc32)cc1,-115.0
O=C(C[n+]1cc(-c2ccc(F)cc2)n2c1CCC2)Nc1nc(-c2ccc(F)cc2)cs1,-63
CCN(CC)c1ccc(/C=N/Nc2ccccc2)c(O)c1,-62
Cc1ncc(/C=C2\C(=O)Nc3ccccc32)[nH]1,-104
Cn1cc(C(=O)N/N=C/C(Br)=C\c2ccccc2)ccc1=O,-83.0
SMILES,aSyn 5UTR act
COC(=O)c1ccccc1NC(=O)COC(=O)c1ccccc1N=Nc1ccc(N(C)C)cc1,-80
O=C(Nc1cccc2ncccc12)c1cc([N+](=O)[O-])ccc1Cl,-62
O=C(Nc1ccc(N2CCOCC2)c([N+](=O)[O-])c1)c1ccco1,-73
O=C(Nc1sc(-c2ccccc2)cc1C(=O)O)c1ccccc1,-100
CC(C)(C)c1ccc(NC(=O)CSc2nnc(-c3n[nH]c4ccccc34)o2)cc1,-128.7
CCOc1ccc(N(C(=O)c2cc3ccccc3oc2=O)C2C=CS(=O)(=O)C2)cc1 (stereo unspecified),-88
CCS(=O)(=O)Nc1cccc(-c2nc3cccnc3s2)c1C,-98.5
CCOC(=O)N1CCN(C(=O)c2cc(COc3ccc(OC)cc3Cl)on2)CC1,-62
CCc1ccc(-c2nc(C(N)=O)c3[nH]c(=O)n(-c4ccccc4OC)c3n2)cc1,.
Cc1cc(C(=O)CSc2nnc(-c3cccnc3)n2-c2ccccc2)c(C)n1CC1CCCO1 (stereo unspecified),-78
CC1CN(C(=O)c2cccc(COc3ccccc3Cl)c2)CC(C)O1 (stereo unspecified),-145
Cc1ccccc1NC(=O)Nc1nc2ccc(S(C)(=O)=O)cc2s1,-85
COc1ccc(Cc2nc3ccc(C(=O)NCCCSC)cc3o2)cc1OC,-99
CCOC(=S)SCC(=O)Nc1nc(-c2ccc(Br)cc2)cs1,.
CN1C(=O)NC(c2cccc(O)c2)C(C(=O)c2cccs2)C1(O)C(F)(F)F (stereo unspecified),-139
Cc1ccc(C(=O)Nc2nccs2)s1,-87
COC(=O)c1ccc(NC(=O)C(=O)c2c[nH]c3ccccc23)cc1,-93
C=CCN1C(=O)CS/C1=N\N=C\c1cccc([N+](=O)[O-])c1,-73
CCOC(=O)c1[nH]c2c(c1-c1ccccc1)C(=O)CC(c1ccccc1)C2 (stereo unspecified),-66
O=[N+]([O-])c1ccc(-c2cn3ccccc3n2)cc1,-147.8
OCCN1CCN(CC/C=C2/c3ccccc3CSc3ccccc32)CC1,.
O=C(Nc1nc2c(Cl)ccc(Cl)c2s1)c1ccco1,-184
COc1ccc(NC(=O)Nc2ccccc2F)cc1Cl,-184
CCNC(=S)Nc1ccc(OCc2nc3ccccc3s2)cc1,-89.7
COc1ccc(C(=O)/C=C/c2ccccc2)c(OC)c1,-276.6
SMILES,aSyn 5UTR act
O=C(Cc1ccc(Br)cc1)c1ccc(O)cc1O,-121
c1ccc(C2Nc3ccccc3-c3nc4ccccc4n32)nc1 (stereo unspecified),-74
C=CCc1cccc2cc(C(=O)Nc3ccc(F)cc3)c(=O)oc12,-128.3
O=C(COc1ccc(Cl)cc1)Nc1ccc(Cl)cn1,-125
Cc1cccc(/C=N/N2CCN(c3ccccc3)CC2)c1,-140
CCOC(=O)c1ccc2c(c1)NCc1cccc(OC)c1O2,-128.6
CCOc1ccc(S(=O)(=O)N/N=C2/CC(c3ccccc3)Oc3ccccc32)cc1 (stereo unspecified),-66
COc1ccc(Br)cc1/C=C/C(=O)Nc1ccc(C)cc1,-86.3
Clc1ccc(-c2noc(CN3CCCC3)n2)cc1,-86
O=[N+]([O-])c1cc(/C=N\Nc2ccccn2)ccc1Cl,-91
Cc1cc(-c2nnc(SCC(=O)Nc3ccccc3C(F)(F)F)o2)c(C)n1-c1ccccc1,-69
Cc1cc(CC(C)C)n(-c2nc3ccccc3c(=O)n2OCc2ccccc2)n1,-75
CC1(C)N=C(N)N=C(N)N1c1ccccc1,.
Cc1ccc(-c2noc(CN3CCOCC3)n2)cc1,-87
CC(=O)c1cccc(Nc2c3c(nc4ccccc24)CCC3)c1,.
COc1c(C(=O)Nc2ccc(Br)cn2)ccc2ccccc12,-167
CCn1c2ccccc2c2cc(NC(=O)N3CCOCC3)ccc21,-83.9
Cc1cc(NC(=S)NC(=O)CC(C)C)ccc1Br,-155
